Consider 174 sequences from paper PMC6212790, “How bacterial xenogeneic silencer rok distinguishes foreign from self DNA in its resident genome”.

In all, about 33,000 sequences were measured (“e-score”: median about -0.037, highest 2% from about 0.34 on). The sample as a whole holds a higher share of the highest values than the screen did.

The experiment concerns the target T1, GST-Rok (full length) (Bacillus subtilis subsp. subtilis str. …, UniProt O34857 1-191).
T1 sequence: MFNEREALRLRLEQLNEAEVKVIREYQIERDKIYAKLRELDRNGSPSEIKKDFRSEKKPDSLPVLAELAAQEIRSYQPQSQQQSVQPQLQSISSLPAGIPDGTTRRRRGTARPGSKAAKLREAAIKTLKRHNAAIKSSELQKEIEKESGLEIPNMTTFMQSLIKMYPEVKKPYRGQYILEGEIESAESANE
Kind of experiment: protein binding microarray; Rok is a gene silencer of Bacillus subtilis; high values mean tight binding. To be noted: protein: recombinant; tags: GST (pTH5325, pDEST15-Magic modified); dsDNA, one strand shown. The method, boiled down: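 Every oligonucleotide joins a 25-mer constant primer to a 35-mer variable part drawn from a de Bruijn sequence of order 10, so each non-palindromic 8-mer appears at least 32 times and each palindromic 8-mer 16 times. The preference for every 8-mer is reported as a unitless, rank-based enrichment score (E-score). This score spans 0.5 for the most favored 8-mer to −0.5 for the most disfavored.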
Turning to CTTATAAA, the binding signal was 0.0863 E-score.

Take AAATACAT: the binding signal turned out to be 0.348 E-score.

Take GACCATAA: the binding signal is -0.0227 E-score.

As for CCAAACGA, the binding signal came out at 0.042 E-score.

On to CTTGTATA, for which the binding signal was 0.219 E-score.

For the sequence AAAAATAT, the binding signal is 0.319 E-score.

As for ACAGAAGG, the binding signal was found to be -0.105 E-score.

Regarding CCATATAC, the binding signal was determined as 0.251 E-score.

As for AACTTAAG, the binding signal came to 0.0622 E-score.

ACTAAATG: the binding signal was 0.277 E-score.

On to ATAGCTAC, for which the binding signal is 0.333 E-score.

As for AATTACCT, the binding signal came to 0.357 E-score.

TCGTAGAA: the binding signal amounted to 0.131 E-score.

Take GTTACTAA: the binding signal turned out to be 0.283 E-score.

As for GTATACAA, the binding signal was found to be 0.308 E-score.

AAATAGAA: the binding signal turned out to be 0.368 E-score.

Consider CCTAGTAC, for which the binding signal is 0.125 E-score.

As to CATTATAA, the binding signal is 0.228 E-score.

Consider GTACTAAA, for which the binding signal stood at 0.241 E-score.

Consider AATTAGTG, for which the binding signal is 0.322 E-score.

On to AGAGTTAC, for which the binding signal came to 0.152 E-score.

With TATAGTCA, the binding signal was found to be 0.159 E-score.

On to AGCTATAA, for which the binding signal was 0.25 E-score.

For the sequence ATGGTTAC, the binding signal was -0.167 E-score.

Turning to GCAACCAC, the binding signal came to 0.0207 E-score.

For the sequence ACATAAGT, the binding signal was found to be 0.127 E-score.

In the case of CCACTAAG, the binding signal was -0.137 E-score.

Consider GTAACTCA, for which the binding signal came out at 0.22 E-score.

Consider GATAGCAA, for which the binding signal is 0.189 E-score.

Take TGATGTAA: the binding signal was 0.134 E-score.

Regarding CTAATGAA, the binding signal stood at 0.0765 E-score.

AATTGTGG: the binding signal worked out at -0.0645 E-score.

Take AGTATTAT: the binding signal is 0.358 E-score.

AGTAGAGA: the binding signal came out at 0.265 E-score.

As for TAATAACA, the binding signal came out at 0.238 E-score.

On to CGTTTGAA, for which the binding signal is -0.00324 E-score.

For the sequence CAAGTCAA, the binding signal was determined as 0.171 E-score.

ATAACTAG: the binding signal was found to be 0.243 E-score.

As for AAGCGCAG, the binding signal was -0.165 E-score.

ACTAGTAA: the binding signal amounted to 0.382 E-score.

Consider AGATAATG, for which the binding signal worked out at 0.225 E-score.

In the case of AGTACTTG, the binding signal was 0.297 E-score.

Regarding TCACTACA, the binding signal was found to be 0.0227 E-score.

On to ACCTAGGG, for which the binding signal was -0.142 E-score.

For CTCTACAC, the binding signal worked out at 0.0962 E-score.

Consider CTATACTA, for which the binding signal is 0.288 E-score.

For the sequence ATTCCTAC, the binding signal turned out to be 0.201 E-score.

For the sequence ACTTACAG, the binding signal is -0.0639 E-score.

CTATTTAC: the binding signal was determined as 0.342 E-score.

As for CATATGTA, the binding signal was determined as 0.338 E-score.

Regarding GACCAAGA, the binding signal was 0.0064 E-score.

As to CCATGTAG, the binding signal was determined as 0.271 E-score.

In the case of TAATTAAA, the binding signal was found to be 0.259 E-score.

Take GTAATTAA: the binding signal came out at 0.181 E-score.

In the case of CGGAGGAA, the binding signal was -0.194 E-score.

Take AGGAATGC: the binding signal was -0.0829 E-score.

In the case of ATTAGTTG, the binding signal was 0.334 E-score.

Take CTAATCTA: the binding signal came to 0.362 E-score.

As for TCTATAGA, the binding signal came out at 0.36 E-score.

As for ATCTCTAC, the binding signal is 0.0894 E-score.

As to ATAAATAT, the binding signal came out at 0.339 E-score.

Consider CAGTTCTC, for which the binding signal amounted to 0.00617 E-score.

Consider CTAGAAAA, for which the binding signal is 0.291 E-score.

Consider ACCTATAT, for which the binding signal stood at 0.301 E-score.

With CAGCTGGA, the binding signal was -0.0564 E-score.

For AATATCTC, the binding signal worked out at 0.203 E-score.

Consider CTCCATTC, for which the binding signal was 0.0472 E-score.

For CGATGGAA, the binding signal is 0.0214 E-score.

CAACTATC: the binding signal was 0.192 E-score.

In the case of GTCAAAAC, the binding signal came to 0.00409 E-score.

For ATATTGTA, the binding signal was 0.375 E-score.

ATACCATC: the binding signal stood at 0.198 E-score.

Consider ATACTAAT, for which the binding signal turned out to be 0.378 E-score.

ATATAGTA: the binding signal came out at 0.456 E-score.

Take GTAGTAAC: the binding signal is 0.321 E-score.

Regarding CTGCTTTA, the binding signal came to 0.0813 E-score.

Consider ATGAAATC, for which the binding signal came out at 0.029 E-score.

In the case of AATAGCTA, the binding signal turned out to be 0.358 E-score.

As to GATTTCTA, the binding signal is 0.3 E-score.

Consider TGCTAGAA, for which the binding signal came to 0.387 E-score.

In the case of CAATGGAG, the binding signal was found to be -0.17 E-score.

On to GATGGAGA, for which the binding signal turned out to be -0.0862 E-score.

For CACATATG, the binding signal was 0.266 E-score.

On to AGACTATA, for which the binding signal was 0.286 E-score.

In the case of ATTGTTTA, the binding signal was -0.087 E-score.

With ATCTATCA, the binding signal was found to be 0.409 E-score.

For the sequence TGCTTGAA, the binding signal stood at -0.0266 E-score.

With ACCTTCTG, the binding signal was -0.0843 E-score.

For AATCTACC, the binding signal turned out to be 0.437 E-score.

With CCATATAG, the binding signal was 0.0758 E-score.

As to TCGGTGAA, the binding signal came out at -0.0505 E-score.

As to CGTTTTAA, the binding signal is 0.191 E-score.

Turning to ATGTAGAA, the binding signal came out at 0.423 E-score.

As to ATCGTTTG, the binding signal is -0.0128 E-score.

Turning to AAATAGCA, the binding signal worked out at 0.0964 E-score.

With CATCAGGC, the binding signal is -0.154 E-score.

Regarding AGAAAACC, the binding signal came out at -0.176 E-score.

Turning to AAGTCTGG, the binding signal is -0.0136 E-score.

ACCGGCCG: the binding signal was -0.0951 E-score.

Turning to TAATTCAA, the binding signal is 0.105 E-score.

Regarding ATGTAAAC, the binding signal was found to be 0.0692 E-score.

For the sequence CGGACTTC, the binding signal was found to be -0.0622 E-score.

Turning to AGTATACT, the binding signal was determined as 0.338 E-score.

Take TAGTACCA: the binding signal came to 0.166 E-score.

As to AACATCTA, the binding signal worked out at 0.236 E-score.

Regarding ATTATTTA, the binding signal is 0.406 E-score.

Regarding TAGTTTCA, the binding signal worked out at 0.392 E-score.

ACTTGTAA: the binding signal came to 0.168 E-score.

For ACGAAACT, the binding signal worked out at 0.337 E-score.

On to CCACTGCC, for which the binding signal was -0.199 E-score.

CACATACA: the binding signal came to 0.167 E-score.

ATATAAAA: the binding signal is 0.288 E-score.

As for AGTGGTAG, the binding signal came out at 0.393 E-score.

AACGTAGA: the binding signal is 0.17 E-score.

As for AGCCCTAT, the binding signal was found to be -0.0484 E-score.

For the sequence AATATACG, the binding signal came out at 0.268 E-score.

On to CGATATCG, for which the binding signal is 0.243 E-score.

On to ATATATGC, for which the binding signal was 0.338 E-score.

In the case of AGCGGCTC, the binding signal came out at -0.196 E-score.

Consider AACCATGC, for which the binding signal is -0.0502 E-score.

Turning to GCAGTAGA, the binding signal amounted to 0.342 E-score.

Regarding CTGTACCA, the binding signal was determined as -0.0416 E-score.

ATAGTTAC: the binding signal was found to be 0.349 E-score.

Turning to ATAGAAAC, the binding signal was found to be 0.288 E-score.

On to CTTAAAAG, for which the binding signal was found to be -0.119 E-score.

With GAGCTATA, the binding signal was 0.145 E-score.

AATATTGG: the binding signal was 0.103 E-score.

With ACTAGCTA, the binding signal amounted to 0.347 E-score.

In the case of CAGGTGCA, the binding signal was determined as -0.198 E-score.

Take TACGACCA: the binding signal is -0.0634 E-score.

ATACCGAG: the binding signal was 0.116 E-score.

Consider ATGATTGA, for which the binding signal is 0.0352 E-score.

With CAGGCATG, the binding signal stood at -0.176 E-score.

For GACTTTCA, the binding signal came to -0.125 E-score.

As to AGCTTAGG, the binding signal was 0.072 E-score.

For CTATAATC, the binding signal turned out to be 0.279 E-score.

Consider ACTAATCA, for which the binding signal is 0.154 E-score.

Turning to GCATAGGC, the binding signal is -0.0277 E-score.

Consider AGATGTAC, for which the binding signal stood at 0.315 E-score.

For the sequence GAACTATA, the binding signal is 0.289 E-score.

For the sequence ACTGGACG, the binding signal worked out at 0.057 E-score.

Take ATAGTAGC: the binding signal was 0.315 E-score.

Turning to GTCATAAA, the binding signal is 0.154 E-score.

As to AATCAATA, the binding signal turned out to be 0.296 E-score.

Turning to CGTACAAA, the binding signal is 0.194 E-score.

On to GAGCTCAC, for which the binding signal is -0.145 E-score.

For the sequence AATATAAA, the binding signal is 0.266 E-score.

On to GACTACGA, for which the binding signal was 0.079 E-score.

For AACTATAT, the binding signal amounted to 0.362 E-score.

As to ACTACCAA, the binding signal stood at 0.305 E-score.

Turning to GAATTCTC, the binding signal was -0.0203 E-score.

Take GGGATATA: the binding signal is 0.221 E-score.

For ACGCTTGC, the binding signal was determined as -0.1 E-score.

Consider ACCGGTAG, for which the binding signal was 0.374 E-score.

Regarding TACACATA, the binding signal was 0.315 E-score.

Take AGTGATAG: the binding signal is 0.377 E-score.

TGATTCAA: the binding signal is -0.164 E-score.

As for ACATCGAT, the binding signal is 0.166 E-score.

AAAACTAC: the binding signal is 0.453 E-score.

With CAATACTA, the binding signal was 0.261 E-score.

For ACTCGGTC, the binding signal was determined as -0.0736 E-score.

Consider AGTAGTTG, for which the binding signal worked out at 0.388 E-score.

Turning to CGGAGCCG, the binding signal came to -0.191 E-score.

For the sequence ACGTGCTA, the binding signal is 0.0361 E-score.

For the sequence CCTCAGTA, the binding signal was found to be 0.0795 E-score.

For the sequence ATGCAAAA, the binding signal is 0.086 E-score.

In the case of GTAAGCAA, the binding signal is 0.0243 E-score.

Consider AAATGTAA, for which the binding signal turned out to be 0.389 E-score.

As to AGGCAACG, the binding signal was -0.102 E-score.

Take ATATAGAG: the binding signal is 0.208 E-score.

Consider CATAATTC, for which the binding signal amounted to 0.126 E-score.

With GCTCTCAA, the binding signal was -0.174 E-score.

In the case of ACTGCTAG, the binding signal was -0.0701 E-score.

Take ACTATTAC: the binding signal was found to be 0.407 E-score.
